# Assay outcomes deposited in PubChem BioAssay by National Center for Advancing Translational Sciences (NCATS).
# The list is not random: actives were taken first. Their share in the collection is about 17%.
# ClpP mod: qHTS Assay for Activators of ClpP; purified B. subtilis ClpP, FRET peptide cleavage, 20 min; Potency, µM (titrated, usually from 57.5 µM), for the others: at the top dose activity change, negative = active; actives 1.9% (n = 340,000); ATP-dependent Clp protease proteolytic subunit (Bacillus subtilis (strain 168)), P80244; AID 651965, 2013; active = well fitted falling curve with a large enough effect; inconclusive = small, poorly fitted or top-dose-only effect; inactive = no such curve, though single readings can be large or run the other way; also: the source files actives as falling curves though it sought activators and does not explain the sign; nearly all actives have a fitted effect of over 65% in size
#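 ClpP 10 microg/mL final, pH 8 Tris/KCl buffer with BSA, glycerol, Tween-20; compound pinned in; FRET-FV substrate; RT 20 min; Ex320/Em430; ΔFRET vs ADEP 5.8 microM, DMSO, no enzyme.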
# TDP1 inh: blocks human tyrosyl-DNA phosphodiesterase 1. actives 0.28% (n = 350,000). Potency, µM (top dose mostly 130 µM), without a hit: at the top dose activity change, negative = inhibition, usual class: inhibitors. AID 485290. recombinant TDP1, AlphaScreen DNA substrate cleavage. Q9NUW8; also: % is scaled to controls: 0 for no effect and ±100 for the full control effect; nearly all actives have a fitted effect of over 40% in size
# Target sequence (Q9NUW8 whole entry, looked up): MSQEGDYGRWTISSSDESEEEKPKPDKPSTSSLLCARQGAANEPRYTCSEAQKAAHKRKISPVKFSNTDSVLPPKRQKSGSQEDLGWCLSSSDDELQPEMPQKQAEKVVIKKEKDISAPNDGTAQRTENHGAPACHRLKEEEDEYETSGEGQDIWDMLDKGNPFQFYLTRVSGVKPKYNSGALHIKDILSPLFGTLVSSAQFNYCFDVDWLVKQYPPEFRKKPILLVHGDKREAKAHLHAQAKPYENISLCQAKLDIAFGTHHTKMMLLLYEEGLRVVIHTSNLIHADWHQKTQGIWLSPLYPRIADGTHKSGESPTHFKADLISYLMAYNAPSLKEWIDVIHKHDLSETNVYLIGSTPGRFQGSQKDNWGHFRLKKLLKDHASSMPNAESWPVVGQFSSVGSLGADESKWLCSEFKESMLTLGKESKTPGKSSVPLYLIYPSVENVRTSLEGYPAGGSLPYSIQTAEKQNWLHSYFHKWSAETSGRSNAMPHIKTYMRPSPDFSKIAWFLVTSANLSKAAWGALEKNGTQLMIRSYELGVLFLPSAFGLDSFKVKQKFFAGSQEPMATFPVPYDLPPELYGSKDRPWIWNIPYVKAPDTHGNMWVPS
#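 Tdp1 1 nM final; 15 min RT w/ cpd; substrate 15 nM, 5 min; beads 10 ug/ml, 10 min; AlphaScreen read. Neg ctrl: no enzyme.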
# DT40 TDP1 no CPT: qHTS for Inhibitors of human tyrosyl-DNA phosphodiesterase 1 (TDP1): qHTS in cells in absence of CPT; AID 686978, 2013; Potency, µM (highest dose often 46.2 µM), for the others: at the top dose activity change, negative = growth inhibition, usual class: inhibitors; DT40 Tdp1-/- hTDP1 cells, no CPT, ATP luminescence, 48 h; actives 15% (n = 420,000); also: % is scaled to controls: 0 for no effect and ±100 for the full control effect; nearly all actives have a fitted effect of over 55% in size
#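 Cells were dispensed at 400 per well, compounds added by pin tool, plates incubated ≥48 hr at 37 °C, then CellTiter-Glo added for 30 min at room temperature before luminescence reading. Line: DT40 Tdp1-/- complemented with hTDP1; camptothecin omitted.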
# TDP1 cell CPT: growth inhibition of DT40 Tdp1-/-;hTDP1 cells with camptothecin (screen for TDP1 inhibitors) | chicken DT40 Tdp1-/-;hTDP1 cells + 20 nM CPT, ATP luminescence, 48 h | Potency, µM (highest dose often 46.2 µM), for the others: at the highest dose activity change, negative = growth inhibition, hits mostly inhibitors | actives 12% (n = 420,000); also: % is scaled to controls: 0 for no effect and ±100 for the full control effect; nearly all actives have a fitted effect of over 55% in size
#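 Chicken DT40 Tdp1-/- cells stably complemented with human TDP1 were seeded at 400 cells/well in medium containing 20 nM camptothecin, exposed to pin-transferred compounds, and grown at 37 °C for at least 48 hr. Viability was read as ATP luminescence.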
# * marks the source's active call; other numbers are inactive results; ? = inconclusive; nt = not tested or not shown; [ ] = remark or other dose. Unless noted, calls follow the shape of the dose curve; as a rule, active = well fitted curve in the direction sought with a large enough effect; inconclusive = small, poorly fitted or top-dose-only effect, or another doubt; inactive = no such curve, though single readings can be large; an effect the other way counts as inactive or inconclusive. Potency is read from the fitted curve at half-maximal effect.
SMILES,ClpP mod,TDP1 inh,DT40 TDP1 no CPT,TDP1 cell CPT
CN(CC(=O)Nc1ccccc1Sc1ccccc1)Cc1nc2ccccc2c(=O)[nH]1,nt,8%,18µM*,?
Cc1ccc2c(c1)N(C(=O)N1CCC(C(=O)NCc3ccccc3F)CC1)CC(C)O2 (stereo not given),1%,4%,18µM*,?
Cc1nc2cnc(N3CCN(C)CC3)nc2n(C)c1=O,nt,nt,4%,7%
COc1ccc(CCNCCC(c2ccccc2)c2ccccc2)cc1OC,-1%,nt,18µM*,18µM*
CC(C)Cc1nc(NCCN2CCOCC2)c(C#N)c2c1COC(C)(C)C2,-17%,3%,18µM*,?
Cn1c(=O)c2cc(NC(=O)NCCc3ccccc3)ccc2n1Cc1ccc(F)cc1,4%,nt,?,?
CN1CCN(C(=O)c2ccc(-c3ccc(F)c(F)c3)c3ccoc23)CC1,-4%,nt,16µM*,16µM*
O=C(N/N=C/c1cccnc1)c1cc(-c2ccc(Br)cc2)nc2ccccc12,-2%,1%,8.2µM*,12µM*
COc1ccc(NC(=O)Cc2ccc(C)c(C)c2)cc1S(=O)(=O)N1CCCCC1,0%,0%,?,?
CCC(CC)CN1C(N(C)C)=NC[C@@H]1CC(C)C,-3%,-10%,18µM*,16µM*
O=C(c1ccc([N+](=O)[O-])s1)N1CCN(c2ncccn2)CC1,-1%,nt,?,21µM*
CCCCC(CC)COC(=O)c1ccccc1O (stereo not given),nt,4%,-2%,-10%
CC(=O)c1ccc(NC(=O)NC2CCCCCCC2)cc1,-3%,0%,-22%,?
CCC1Oc2ccccc2N(CC(=O)NCc2cccs2)C1=O (stereo not given),nt,5%,-23%,-6%
CS(=O)(=O)Nc1ccccc1-c1ccc2nccn2c1,-20%,nt,-13%,-12%
Cc1cc(-n2c(C)cc(C(=O)CN3C(=O)NC4(CCCCC4C)C3=O)c2C)no1 (stereo not given),2%,6%,?,-19%
CCC1CCCCN1C(=O)CSc1n[nH]c(-c2ccccc2Cl)n1 (stereo not given),-1%,5%,?,?
Cc1nc2ccccn2c1-c1csc(NCc2ccco2)n1,-17%,7%,21µM*,13µM*
O=C(Cc1ccc(N2CCNC2=O)cc1)N1CCCC(Nc2ccc(F)c(F)c2)C1 (stereo not given),0%,5%,3.7µM*,2.3µM*
C=C1C=C(C)n2ncc(C(=O)Nc3cccc(C(=O)Nc4cccc(C(F)(F)F)c4)c3)c2N1,-11%,nt,?,?
COc1ccc(-c2cc(C(=O)Nc3c(C)nn(Cc4ccccc4Cl)c3C)no2)cc1OC,-15%,3%,?,?
O=C1CCCc2c1ccc1ccccc21,-3%,nt,-3%,19%
COc1ccc2oc(C(=O)NN3C(C)CCCC3C)c(C)c2c1 (stereo not given),nt,6%,?,?
Cc1ccccc1NC(=O)c1sc2nc(-c3ccncc3)ccc2c1N,1%,nt,16µM*,-88%
COc1cc(NC(=O)c2cccc(Cl)c2Cl)ccc1NC(=O)c1cc2ccccc2o1,-6%,0%[2.28 µM],2.6µM*,5.2µM*
SMILES,ClpP mod,TDP1 inh,DT40 TDP1 no CPT,TDP1 cell CPT
Nc1ccc(S(=O)(=O)NC2(C(F)(F)F)NC(=O)N(c3cccc(Cl)c3)C2=O)cc1 (stereo not given),1%,6%,6%,13%
Cc1cccc(NC(=O)CSc2nc3c(oc4ccccc43)c(=O)n2Cc2ccco2)c1,-4%,-5%,16µM*,23µM*
O=C1c2cccc3c([N+](=O)[O-])ccc(c23)C(=O)N1CCc1ccccn1,nt,5%,5.2µM*,13µM*
COc1cc([N+](=O)[O-])cc(/C=N/NC(=O)c2ccc(C)nc2)c1O,-5%,-7%,2.9µM*,5.2µM*
CCOC(=O)c1noc2ncn(CC(=O)Nc3ccccc3OC)c(=O)c12,-1%,3%,nt,nt
Cc1onc(-c2ccccc2)c1C(=O)Nc1cc(C(F)(F)F)ccc1N1CCOCC1,-1%,3%,2.9µM*,3.7µM*
C[C@H]1CN([C@@H](C)CO)C(=O)c2cccc(NC(=O)Nc3ccc(C(F)(F)F)cc3)c2O[C@@H]1CN(C)Cc1ccc(Cl)c(Cl)c1,-9%,1%,3.7µM*,3.3µM*
CCOc1cccc(-c2cc(C(=O)N/N=C/c3ccc(OC)c(CN4CCOCC4)c3)c3ccccc3n2)c1,-30%,5%,16µM*,18µM*
COC(=O)CCCCCCCCC(O)CN(C)C (stereo not given),-1%,1%,16µM*,?
O=c1c(-c2ccc(Cl)cc2)nc2cnc(N3CCOCC3)nc2n1-c1ccccc1,nt,nt,-12%,11%
CCc1ccc(NC(=O)c2ccccc2SC)cc1,0%,0%,6%,-16%
O=C(CSc1ccccc1)N1CCc2c([nH]c3ccccc23)C1c1ccc(F)cc1 (stereo not given),-2%,5%,?,?
CCc1nn(C(C)C(=O)N2CCN(c3ccccc3)CC2)c(=O)c2cc3occc3n12 (stereo not given),-2%,2%,-18%,?
N#Cc1nc(-c2ccc(OCc3ccccc3)cc2)oc1NCCCn1ccnc1,?,13%,21µM*,?
Cc1cccc(Cn2c(SCc3ccc(C(=O)NC4CCCC4)cc3)nc3ccncc32)c1,-4%,5%,?,?
Cc1cc(C(=O)CSc2nnc(N)s2)c(C)n1CCc1ccc(F)cc1,1%,-4%,-29%,?
CNC(=O)[C@H](Cc1c[nH]c2ccccc12)NC(=O)[C@@H](CC(=O)NO)CC(C)C,nt,10%,31µM*,22µM*
C[C@H]1CN([C@@H](C)CO)C(=O)CCCn2nncc2CO[C@H]1CN(C)S(=O)(=O)c1ccc(Oc2ccccc2)nc1,1%,nt,8.2µM*,10µM*
NC1=NC[C@H](c2ccccc2)N1CCc1cc(C(F)(F)F)cc(C(F)(F)F)c1,0%,2%,21µM*,18µM*
CSc1ncc(S(=O)(=O)c2ccccc2)c(=O)[nH]1,nt,4%,-9%,0%
CC(C)NC(=O)N1CC(c2ccccc2)C(c2ccc(Cl)cc2)=N1 (stereo not given),4%,nt,18µM*,12µM*
O=C(Nc1cccc(Cl)c1N1CCCCC1)c1ccc2c(c1)OCCO2,-18%,2%,21µM*,?
CC(=O)N1CCN(C(=O)CCc2nc3ccccc3c(=O)[nH]2)CC1,1%,5%,8%,?
Cc1ccc(C)c(-n2c3nc(=O)[nH]c(=O)c-3cc3cc([N+](=O)[O-])ccc32)c1,-12%,-1%,0.82µM*,1.2µM*
Cc1cc(S(=O)(=O)N2CCN(Cc3noc(CCC(=O)N4CCCCC4)n3)CC2)ccc1F,0%,6%,?,16µM*
